bovine MsrA act: activators of bovine methionine sulfoxide reductase A | purified bovine MsrA, absorbance read-out | activation, % at 10.6 µM | actives 0.3% (n = 360,000) | AID 602163; in the data active means activation above about 7.5%;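 further: 0% = vehicle and 100% = reference activator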
OPRM1-OPRD1 ag: agonists of human mu-delta opioid receptor heterodimerization; actives 0.3% (n = 340,000); P35372+P41143; activation, % at 9.3 µM; cells, OPRM1-OPRD1 heterodimerization, luminescence; in the data active means activation above about 18%;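 further: 0% = vehicle-treated cells and 100% = reference agonist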
Target sequence (P35372 whole entry, looked up): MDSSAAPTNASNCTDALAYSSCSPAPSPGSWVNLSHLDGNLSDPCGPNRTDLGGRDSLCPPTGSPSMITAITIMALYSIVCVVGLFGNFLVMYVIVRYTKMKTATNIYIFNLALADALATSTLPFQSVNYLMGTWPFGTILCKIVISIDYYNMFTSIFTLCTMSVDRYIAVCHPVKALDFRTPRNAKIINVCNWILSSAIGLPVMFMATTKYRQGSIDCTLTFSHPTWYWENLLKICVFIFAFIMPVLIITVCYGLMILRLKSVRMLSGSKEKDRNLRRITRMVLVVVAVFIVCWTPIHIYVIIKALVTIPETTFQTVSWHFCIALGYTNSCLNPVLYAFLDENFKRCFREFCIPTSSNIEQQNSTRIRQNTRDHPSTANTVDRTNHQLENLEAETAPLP
Target sequence (P41143 whole entry, looked up): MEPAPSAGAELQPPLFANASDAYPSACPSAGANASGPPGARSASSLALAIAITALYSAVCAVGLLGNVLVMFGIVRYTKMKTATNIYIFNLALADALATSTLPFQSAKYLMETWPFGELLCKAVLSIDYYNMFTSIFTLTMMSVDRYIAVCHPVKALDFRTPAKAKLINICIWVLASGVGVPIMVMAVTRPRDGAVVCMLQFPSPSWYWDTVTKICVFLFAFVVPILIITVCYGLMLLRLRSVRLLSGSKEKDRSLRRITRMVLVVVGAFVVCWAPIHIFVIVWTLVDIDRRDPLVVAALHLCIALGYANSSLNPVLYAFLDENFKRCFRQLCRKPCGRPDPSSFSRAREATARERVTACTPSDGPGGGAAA
MsrA inh: inhibitors of bovine MsrA. purified bovine MsrA, absorbance read-out. inhibition, % at 15.5 µM. actives 0.75% (n = 360,000). AID 651718; in the data active means inhibition above about 4.5%;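 further: 0% = vehicle wells with enzyme and 100% = reference inhibitor wells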
HTR5A ag ctr: counter-screen for OPRM1-OPRD1 agonists: human HTR5A agonism; P47898; HTR5A agonist assay, luminescence, cell-based; activation, % at 9.3 µM; actives 0.61% (n = 340,000); AID 504692; in the data active means activation mostly above about 9.5%, no sharp cut-off; inactive means mostly below about 7.6%;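 further: 0% = cells with vehicle only and 100% = reference agonist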
MOR-DOR inv ag: mu-delta opioid heterodimer inverse agonism; actives 0.21% (n = 340,000); inhibition, % at 9.3 µM; cell-based MOR-DOR heterodimer luminescence; P35372+P41143; in the data active means inhibition above about 22%, passing the limit was not always enough;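 further: 0% = cells with DMSO and 100% = wells without cells with DMSO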
HTR5A inv ag: HTR5A inverse agonism, opioid heterodimer counter-screen; P47898; HTR5A cell line, luminescence; inhibition, % at 9.3 µM; actives 0.083% (n = 340,000); AID 504634; in the data active means inhibition mostly above about 23%, no sharp cut-off; inactive means mostly below about 18%;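 further: 0% = cells with DMSO and 100% = no-cell wells with DMSO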
MOR-DOR inv conf: OPRM1-OPRD1 heterodimer inverse agonism, confirmation. inhibition, % at 9.3 µM. actives 20% (n = 580). cells expressing OPRM1/OPRD1 heterodimer, luminescence. shares compounds with MOR-DOR inv ag; in the data active means inhibition above about 32%;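 further: 0% = cells with DMSO and 100% = wells lacking cells with DMSO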
HTR5A inv ctr2: inverse agonist of human HTR5A in OPRM1-OPRD1 counter-screen; shares compounds with MOR-DOR inv ag; HTR5A-expressing cells, luminescence, inverse agonism; inhibition, % at 9.3 µM; 580 tested, under 10 active; AID 504914; call rule not given here;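 further: 0% = cells with DMSO and 100% = no-cell wells with DMSO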
The depositor's hits bear a star; i = inactive; . = no result given. Shown are actives, neighbours in structure and some others; about 1.9% of the full set was active somewhere.

SMILES	bovine MsrA act	OPRM1-OPRD1 ag	MsrA inh	HTR5A ag ctr	MOR-DOR inv ag	HTR5A inv ag	MOR-DOR inv conf	HTR5A inv ctr2
COc1ccc(OC)c(N=C2C(=O)Nc3ccccc32)c1	0	-8	0	-8	42*	22	45*	-3
CCN(CC)c1ccc(/C=N/N(c2ccccc2)c2ccccc2)c(O)c1	-1	-1	-1	4	8	-9	.	.
O=C1Nc2ccccc2C1=O	-6	-10	-1	-2	55*	-4	33*	11
FC(F)(F)c1cnc(NNC(=S)Nc2ccccc2Cl)c(Cl)c1	-1	-8	0	-9	43*	29	44*	35
C[C@@H]1CN([C@@H](C)CO)C(=O)CCCn2cc(nn2)CO[C@H]1CN(C)C(=O)C1CC1	.	.	3	.	.	.	.	.
Cc1ccc(-c2ccccc2NC(=O)C2C3C=CC(C3)C2C(=O)O)o1 (stereo not given)	-7	-6	-1	-2	34*	-7	-39	1
COc1cc(OC)c2c(-c3cccc(-c4cccc(C)c4)c3)cc(=O)oc2c1	-4	-4	1	-1	18	5	.	.
O=C1Nc2ccccc2C1=Nc1ccc(F)cc1	2	-11	.	-3	59*	11	23	4
C/C(=N\Nc1ccc(S(=O)(=O)Nc2ccccc2)cc1[N+](=O)[O-])c1ccncc1	.	.	0	.	.	.	.	.
O=C1Nc2ccccc2/C1=N/c1sc2c(c1C(=O)NCCc1ccccc1)CCCC2	-8	-6	1	2	34*	-24	21	14
COc1cc(C(C)=O)ccc1OCc1cn(CC(=O)c2ccc(O)cc2)nn1	-5	-7	1	-2	32*	9	i	-25
Cc1cc(Br)cn2c(Cc3cccc(Cl)c3)c(C3CCCCC3)nc12	.	.	0	.	.	.	.	.
COc1ccccc1C(=O)N1CCC2CCN(C(=O)c3ccccc3)C2C1 (stereo not given)	.	.	0	.	.	.	.	.
Cc1c(C2Nc3ccccc3C2C)[nH]c2ccccc12 (stereo not given)	.	.	0	.	.	.	.	.
COc1ccc(S(=O)(=O)N=Nc2c(O)[nH]c3ccccc23)cc1	-2	-9	0	0	45*	21	-63	4
COc1ccc(N=C2C(=O)Nc3ccc(C)c(Br)c32)cc1	-4	-14	0	-2	70*	6	-52	-3
O=C(COC(=O)CNC(=O)c1ccc(Cl)cc1Cl)NCc1ccco1	-1	0	1	-2	3	5	.	.
Cc1ccc(NC2(C#N)C(=O)Nc3ccccc32)cc1C (stereo not given)	-3	-12	0	-5	56*	14	-244	0
Cc1ccc(N/N=C/c2cccnc2)cc1	-3	-10	0	1	52*	-3	-237	-17
CC(C)Oc1ccc(/C=C(\C#N)C(=O)NC2CC2)cc1	-2	0	2	0	-1	-22	.	.
Cc1ccc(OCCCN2C(=O)C(=O)c3cccc(C)c32)cc1	-1	-8	0	-1	45*	3	12	5
O=C(NCc1ccccc1)[C@@H]1CCCN1C(=O)[C@H]1CCCN1C(=O)c1ccc(Cl)cc1	.	.	0	.	.	.	.	.
Cc1cc(C)nc(-n2nc(C)c(C3(O)C(=O)Nc4ccc(F)cc43)c2N)n1 (stereo not given)	-11	-14	0	-10	62*	17	53*	8
CCN(CC)CC(=O)c1ccc(-c2ccccc2)cc1	-2	-10	-1	-3	54*	9	-58	5
CC(N)c1csc(Nc2ncccn2)n1 (stereo not given)	-3	.	0	.	.	.	.	.
SMILES	bovine MsrA act	OPRM1-OPRD1 ag	MsrA inh	HTR5A ag ctr	MOR-DOR inv ag	HTR5A inv ag	MOR-DOR inv conf	HTR5A inv ctr2
O=[N+]([O-])c1cccc(/C=N/NS(=O)(=O)c2ccccc2)c1	-5	-7	0	0	38*	-11	21	0
CCCCc1c(-c2ccccc2OC)ncn1Cc1ccccc1Cl	.	.	0	.	.	.	.	.
Cn1c(-c2ccc(F)cc2)cnc1NCc1ccccc1F	-1	-7	-1	0	38*	-18	-10	-5
COC(=O)c1cc2c(c3c4cc(F)ccc4n(S(=O)(=O)c4ccccc4)c13)C(=O)N(Cc1ccc(N(C)C)cc1)C2	.	.	0	.	.	.	.	.
COC(=O)C1=C(C)N(Cc2ccccc2C(F)(F)F)C(=NCc2ccc(OC)cc2)NC1c1cccc(F)c1 (stereo not given)	.	.	0	.	.	.	.	.
O=C(C[n+]1ccccc1)NNc1ccccc1	-1	-6	1	0	33*	-21	24	-16
C[C@@H]1C=CCCO[C@]12C(=O)N(CC1CC1)c1cccc(Br)c12	.	.	0	.	.	.	.	.
FC(F)(F)c1ccc(Cl)c(CN2CCN(c3ncc(Cc4ccccc4)cn3)CC2)c1	.	.	1	.	.	.	.	.
O=C(COC(=O)c1cccnc1)c1ccc(Cl)c(Cl)c1	0	-10	0	-6	57*	7	-150	-11
CCCn1c(Cc2ccccc2)n[nH]c1=S	1	-2	0	-6	10	-2	.	.
Cc1csc(N(C(=O)c2cccc(S(=O)(=O)N(C)C)c2)c2ccccc2)n1	-5	1	0	-4	-4	-14	.	.
CC(C)(C)c1ccc(OCC(=O)NNC(=S)NC(=O)c2ccccc2[N+](=O)[O-])c(Br)c1	-1	-6	0	-4	32*	16	17	4
OC1=C(O)c2nc3ccccc3nc21	-3	-15	.	2	84*	-33	73*	-17
Cc1ccc(-c2cc3c(nn2)-c2ccccc2C3=O)cc1	5	-19	-1	1	99*	-3	-25	-5
COc1cc(/C=N/NC(=O)c2ccc3c(c2)OCCO3)c(Br)c(Br)c1O	-4	-2	3	-3	11	13	.	.
O=c1c2cc(Cl)ccc2[nH]c(=S)n1Cc1ccccn1	0	-12	1	-9	72*	23	55*	10
COc1cccc(-n2nc(C#N)c(Cl)cc2=O)c1	-6	-5	1	-5	28*	14	-2	17
CSc1nnc2c(n1)OC1(Nc3ccccc3-2)C(=O)Nc2ccccc21 (stereo not given)	0	-11	0	-5	53*	-1	-21	-6
Nc1[nH]c(C(=O)c2ccccc2)c(-c2cc(F)ccc2Br)c1C(=O)NCCc1c[nH]c2ccccc12	.	.	1	.	.	.	.	.
CCc1ccc(C(=O)NNc2ccc(Cl)cc2)cc1	-1	-8	0	-7	39*	6	14	1
Cc1ccc(Cl)c2c1NC(=O)C2(O)CC(=O)c1ccccc1O (stereo not given)	0	-15	-2	-4	80*	27	75*	-9
O=C(OCC(=O)c1ccc(Cl)cc1Cl)c1cnccn1	-3	-5	-1	-4	40*	11	18	1
COC(=O)c1cccc(-n2c(C)cc(O)cc2=O)c1	.	.	0	.	.	.	.	.
Cc1ccc(CN(C)C[C@H]2OCc3cnnn3CCCC(=O)N([C@H](C)CO)C[C@@H]2C)cc1	.	.	0	.	.	.	.	.

Screening data from PubChem BioAssay.
